Our source for the outcome and Potency values is PubChem BioAssay (Tox21).

The nature of assay [1]: qHTS assay to test for compound auto fluorescence at 535 nm (green) in HEK293 cells (AID 720680). For orientation: qHTS replaces the single test concentration by a dilution series.
Assay [2] can be described thus: qHTS assay to test for compound auto fluorescence at 460 nm (blue) in HEK293 cell free culture (AID 720681). Further: potency means the concentration at half of the fitted maximal effect. The method in brief:
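Test compounds were pinned into cell-free culture medium (DMEM with 10% FBS) and fluorescence was read directly at Ex/Em 405/460 nm. Signals were expressed as fluorescence equivalents of triamterene, with DMSO vehicle as control.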

Assay [3] is described as follows: qHTS assay to test for compound auto fluorescence at 535 nm (green) in HEK293 cell free culture (AID 720682). The method in brief:
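Green-label autofluorescence (485 nm excitation, 535 nm emission) measured on compound added to cell-free culture medium (DMEM, 10% FBS). Output is expressed relative to fluorescein.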

Assay [4] is described as follows: qHTS assay to test for compound auto fluorescence at 590 nm (red) in HEK293 cell free culture (AID 720683). In outline:
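Tox21 10K library compounds were pinned into cell-free DMEM with 10% FBS and fluorescence was read at excitation 540 nm. Activity is expressed as Rose Bengal sodium equivalency.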

The nature of assay [5]: qHTS assay to test for compound auto fluorescence at 590 nm (red) in HepG2 cell free culture (AID 720684). The method in brief: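 Red fluorescence (540 nm excitation, 590 nm emission) was measured after compound transfer into cell-free MEM supplemented with 10% FBS. Values are equivalencies against Rose Bengal sodium.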
A short description of assay [6]: qHTS assay to test for compound auto fluorescence at 460 nm (blue) in HepG2 cell free culture (AID 720685). In outline: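 Compound (23 nL) or DMSO pinned into cell-free MEM with 10% FBS; blue fluorescence read at 405/460 nm excitation/emission, expressed as auto-fluorescence equivalency to triamterene.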
Assay [7] is described as follows: qHTS assay to test for compound auto fluorescence at 535 nm (green) in HepG2 cell free culture (AID 720686).
A short description of assay [8]: qHTS assay to test for compound auto fluorescence at 460 nm (blue) in HepG2 cells (AID 720687). The method in brief:
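Cells (2,000/well in MEM with 10% FBS) attached overnight at 37 C, then were exposed to compound or DMSO for 1 hr at 37 C, 5% CO2. Fluorescence read at Ex/Em 405/460 nm, expressed as triamterene-equivalent signal.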

Assay [9] addresses Glucocorticoid receptor (Homo sapiens) (UniProt P04150). Description: qHTS assay to identify small molecule agonists of the glucocorticoid receptor (GR) signaling pathway (AID 720691; active means well fitted activation curve with a large enough effect in the signal ratio in the repeat runs, not every such curve was filed as active; the % refers to the signal ratio). The method in brief:
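Agonist mode in a HeLa line carrying a GRE-controlled beta-lactamase reporter. Compounds act for 18 h at 37 C before a 2 h room-temperature FRET substrate step and fluorescence reading.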

A short description of assay [10]: qHTS assay to identify small molecule antagonists of the glucocorticoid receptor (GR) signaling pathway - cell viability counter screen (AID 720693). Further: nearly all actives have a fitted effect of over 55% in size.
The nature of assay [11]: qHTS assay for identifying genotoxic compounds that show differential cytotoxicity against isogenic chicken DT40 cell lines with known DNA damage response pathways - wild type cell line (AID 743012). Further: nearly all actives have a fitted effect of over 60% in size. Further: potency means the concentration at half of the fitted maximal effect. The method in brief: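 Cells (DT40 wild type, 300/well) are treated with DMSO-dissolved compounds after a ~0.5 h pre-incubation and kept 40 h at 37 C/5% CO2. Viability is then measured by CellTiter-Glo luminescence following 30 min at room temperature.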

Assay [12] in a line: qHTS assay for identifying genotoxic compounds that show differential cytotoxicity against isogenic chicken DT40 cell lines with known DNA damage response pathways - Rev3 mutant cell line (AID 743014). Further: nearly all actives have a fitted effect of over 55% in size. Further: potency means the concentration at half of the fitted maximal effect.
Assay [13] can be described thus: qHTS assay for identifying genotoxic compounds that show differential cytotoxicity against isogenic chicken DT40 cell lines with known DNA damage response pathways - Rad54/Ku70 mutant cell line (AID 743015). Further: nearly all actives have a fitted effect of over 60% in size. Further: potency means the concentration at half of the fitted maximal effect.
A short description of assay [14]: qHTS assay to identify small molecule antagonists of the androgen receptor (AR) signaling pathway - cell viability counter screen (AID 743033; further: nearly all actives have a fitted effect of over 45% in size).
The nature of assay [15]: qHTS assay to identify small molecule antagonists of the androgen receptor (AR) signaling pathway using the MDA cell line - cell viability counter screen (AID 743041; further: nearly all actives have a fitted effect of over 45% in size). The method in brief:
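MDA-kb2 AR-luc human breast carcinoma cells (MMTV-luciferase, AR/GR responsive) were treated with compounds plus R1881 agonist for 16 h at 37 °C. Viability was read as CellTiter-Fluor fluorescence in the same wells as the reporter assay.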

The nature of assay [16]: qHTS assay to identify small molecule antagonists of the thyroid receptor (TR) signaling pathway - cell viability counter screen (AID 743064). Further: nearly all actives have a fitted effect of over 50% in size. Further: potency means the concentration at half of the fitted maximal effect. The method in brief:
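GH3.TRE-Luc rat pituitary cells dosed after 4 hr plating, co-stimulated with T3 at 1 nM final, incubated 23.5 h at 37 C. Viability measured in the same wells by CellTiter-Fluor fluorescence after 30 min further at 37 C.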

The target of assay [17] is Glucocorticoid receptor (Homo sapiens) (UniProt P04150). Description: qHTS assay to identify small molecule antagonists of the glucocorticoid receptor (GR) signaling pathway (AID 720692; active means well fitted inhibition curve with a large enough effect in the signal ratio in the repeat runs, not every such curve was filed as active; the % refers to the signal ratio). In outline:
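Cells plated, rested 4 h at 37 C/5% CO2; compounds in DMSO pin-transferred; dexamethasone added to 5 nM final; 18 h at 37 C; B/G FRET substrate added, 2 h room temperature; fluorescence measured.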

In assay [18] the target is Androgen receptor (Homo sapiens) (UniProt P10275). Description: qHTS assay to identify small molecule agonists of the androgen receptor (AR) signaling pathway (AID 743036; active means well fitted activation curve with a large enough effect in the signal ratio in the repeat runs, with a control signal flat, not every such curve was filed as active; the % refers to the signal ratio). In outline:
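AR-UAS-bla HEK293 cells, plated 4 h before dosing, were treated with compound for 16 h at 37C. beta-Lactamase reporter read after 2 h with LiveBLAzer B/G FRET substrate at room temperature.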

Assay [19] shares this target. Description: qHTS assay to identify small molecule agonists of the androgen receptor (AR) signaling pathway using the MDA cell line (AID 743040; further: nearly all actives have a fitted effect of over 20% in size). In outline: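 MDA-kb2 breast carcinoma cells stably carrying an MMTV-driven luciferase reporter (AR- and GR-responsive) were seeded and held 5 h at 37C, 0% CO2, then exposed to compounds in DMSO for 16 h. Luminescence was read 30 min after ONE-Glo addition.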

The target is the same in assay [20]. The assay can be described thus: qHTS assay to identify small molecule antagonists of the androgen receptor (AR) signaling pathway using the MDA cell line (AID 743042; further: nearly all actives have a fitted effect of over 55% in size). The method in brief: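 MDA-kb2 cells (human breast carcinoma, stably carrying an MMTV-luciferase reporter responsive to AR and GR) were plated at 3,000 cells/well and preincubated 5 hr at 37C, then given compound plus R1881 agonist for 16 h. ONE-Glo luminescence was read.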

Structures are written as SMILES. Where “and” joins values, the source holds several entries; their conditions need not be identical. Identical values can stand only once. Values without a mark were called inactive. Inconclusive results are not listed. Calls of active or inactive are those of the source. Unless noted, the call rests on the fitted dose curve; in most records, active means well fitted curve in the direction sought with a large enough effect in the repeat runs; inconclusive means weak or mixed curves; inactive means no such curve, though single readings can be large; an effect the other way counts as inactive or inconclusive.

Chain of Androgen receptor (Homo sapiens) (P10275 whole entry, looked up): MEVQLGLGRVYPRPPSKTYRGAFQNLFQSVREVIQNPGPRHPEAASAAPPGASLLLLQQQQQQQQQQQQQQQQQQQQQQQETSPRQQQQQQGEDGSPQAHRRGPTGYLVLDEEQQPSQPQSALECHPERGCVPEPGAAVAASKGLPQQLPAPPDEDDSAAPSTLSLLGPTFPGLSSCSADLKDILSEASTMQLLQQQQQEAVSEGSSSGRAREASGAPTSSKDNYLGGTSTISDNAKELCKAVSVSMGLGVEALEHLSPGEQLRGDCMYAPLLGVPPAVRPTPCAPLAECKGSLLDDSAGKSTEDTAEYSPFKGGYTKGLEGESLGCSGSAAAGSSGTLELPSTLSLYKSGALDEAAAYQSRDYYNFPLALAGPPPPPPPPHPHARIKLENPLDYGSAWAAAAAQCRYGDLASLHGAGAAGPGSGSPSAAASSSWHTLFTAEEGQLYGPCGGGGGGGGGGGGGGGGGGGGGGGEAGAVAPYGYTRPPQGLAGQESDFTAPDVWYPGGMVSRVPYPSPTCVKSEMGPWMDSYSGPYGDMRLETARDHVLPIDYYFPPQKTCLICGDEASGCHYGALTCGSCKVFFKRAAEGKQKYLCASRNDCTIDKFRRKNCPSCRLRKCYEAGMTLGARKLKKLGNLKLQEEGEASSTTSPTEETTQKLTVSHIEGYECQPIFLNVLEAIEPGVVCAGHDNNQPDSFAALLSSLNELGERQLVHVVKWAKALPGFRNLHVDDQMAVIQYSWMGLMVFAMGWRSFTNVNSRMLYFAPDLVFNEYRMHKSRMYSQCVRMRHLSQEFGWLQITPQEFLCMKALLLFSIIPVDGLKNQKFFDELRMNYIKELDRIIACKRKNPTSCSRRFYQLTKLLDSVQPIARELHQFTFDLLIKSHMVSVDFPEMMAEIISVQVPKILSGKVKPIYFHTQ
Chain of Glucocorticoid receptor (Homo sapiens) (P04150 whole entry, looked up): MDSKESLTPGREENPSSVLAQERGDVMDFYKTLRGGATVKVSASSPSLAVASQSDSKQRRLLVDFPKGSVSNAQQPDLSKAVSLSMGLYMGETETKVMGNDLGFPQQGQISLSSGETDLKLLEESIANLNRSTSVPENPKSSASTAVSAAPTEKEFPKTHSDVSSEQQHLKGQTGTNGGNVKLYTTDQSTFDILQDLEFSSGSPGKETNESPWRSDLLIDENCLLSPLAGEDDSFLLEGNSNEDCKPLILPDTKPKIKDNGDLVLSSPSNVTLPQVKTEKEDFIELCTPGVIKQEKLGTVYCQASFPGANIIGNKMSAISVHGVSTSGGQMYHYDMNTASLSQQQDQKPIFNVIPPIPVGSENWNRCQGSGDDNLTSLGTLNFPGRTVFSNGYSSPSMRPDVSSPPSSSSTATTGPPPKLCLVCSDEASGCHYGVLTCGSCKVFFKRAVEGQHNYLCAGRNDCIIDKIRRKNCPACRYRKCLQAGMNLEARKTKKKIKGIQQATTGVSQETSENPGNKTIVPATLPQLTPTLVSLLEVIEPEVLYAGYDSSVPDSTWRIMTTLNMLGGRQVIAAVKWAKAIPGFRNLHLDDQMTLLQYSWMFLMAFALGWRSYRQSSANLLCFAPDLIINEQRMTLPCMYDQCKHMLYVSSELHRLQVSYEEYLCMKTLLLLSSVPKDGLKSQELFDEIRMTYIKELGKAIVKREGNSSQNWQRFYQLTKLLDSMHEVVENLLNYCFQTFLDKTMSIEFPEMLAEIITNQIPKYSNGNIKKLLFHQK

Consider `Nc1nc(Cl)nc2c1ncn2[C@H]1C[C@H](O)[C@@H](CO)O1`, for which the result in assay [1], in [3], in [4], in assay [5], in assay [6] and in assay [7] was inactive. In addition, the molecule was classed as inactive in [8]. For the same molecule, the Potency result in assay [2], in assay [9], in assay [10], in assay [14] and in [15] was “inactive” in each case. In addition, the Potency is 13.3 nM (active) and 1.9 nM (active) in [11]; 16.8 nM (active) and 1.7 nM (active) in assay [12]; 21.1 nM (active) and 2.7 nM (active) in [13]; 422 nM (active) and 136 nM (active) in assay [16].

Regarding `CCCN(C1CCN(C(=O)C2CCNCC2)CC1)[C@@H]1CCc2ccc(OC)cc2C1`, the molecule was called inactive in [1], in assay [3], in [4], in [5], in [6] and in assay [7]. The result in [8], in [18] and in [19] was inactive. Further, the Potency result in assay [2], in assay [17], in assay [10], in assay [14] and in assay [20] was “inactive” each time. In addition, the Potency in [11] is 15.4 µM (active); in assay [12], 15.4 µM (active); in assay [13], 19.3 µM (active); in assay [16], 68.6 µM (active).

For `FC1(F)C(F)(F)C(F)(F)C2(F)C(F)(C1(F)F)C(F)(F)C(F)(F)C1(F)C(F)(F)C(F)(F)C(F)(F)C(F)(F)C12F` (stereo not drawn), the call in assay [1], in assay [3], in [4], in assay [5], in assay [6] and in assay [7] was inactive. Also, in assay [8], the call was inactive. Besides, the Potency result in assay [2], in assay [9], in assay [10], in assay [11], in assay [12] and in assay [13] was “inactive” in each case. Moreover, the Potency result in assay [14], in assay [15] and in assay [16] was “inactive” in each case.

In the case of `CC[C@H](NC(C)C)[C@H](O)c1ccc(O)c2[nH]c(=O)ccc12`, the result in assay [1], in assay [3], in [4], in assay [5], in assay [6] and in assay [7] was inactive. The molecule was called inactive in assay [8], in assay [18] and in assay [19]. In addition, in assay [2], the Potency was 14.1 µM (active). Moreover, the Potency result in assay [17], in assay [10], in assay [11], in assay [12], in [13] and in [14] was “inactive” each time. For the same molecule, the Potency result in [15] and in assay [20] was “inactive” throughout.

As for `C=CC(=O)NC(C)(C)C`, the call in [1], in [3], in [4], in [5], in assay [6] and in assay [7] was inactive. Also, the molecule was called inactive in assay [8]. Also, the Potency result in assay [2], in assay [9], in [17], in [10], in [12] and in assay [13] was “inactive” each time. Besides, the Potency result in [14], in assay [15] and in assay [16] was “inactive” in each case.

As to `O=c1[nH][nH]c2ccccc12`, the outcome in assay [1], in assay [3], in assay [4], in assay [5], in [6] and in [7] was inactive. In addition, the molecule was classed as inactive in [8] and in [19]. Moreover, the Potency entry in assay [2], in [9], in assay [10], in assay [13], in [14] and in [15] was “inactive” throughout. In addition, the Potency entry in assay [20] and in [16] was “inactive” throughout.

Regarding `O=C(Nc1ccc2c(c1)Cc1ccccc1-2)C(F)(F)F`, the result in [1], in [3], in assay [4], in assay [5], in assay [6] and in assay [7] was inactive. Moreover, in assay [8], the result was inactive. Moreover, the Potency entry in [2], in assay [9], in assay [17], in assay [10], in assay [15] and in [16] was “inactive” throughout. In addition, the Potency in assay [13] was 54.5 µM (active).

On to `Cc1c(N=C=O)cccc1N=C=O`, for which the result in assay [1], in [3], in [4], in [5], in [6] and in [7] was inactive. Also, the call in [8], in assay [18] and in [19] was inactive. Moreover, the Potency result in [2], in assay [9], in assay [17], in assay [10], in [12] and in assay [13] was “inactive” throughout. For the same molecule, the Potency result in assay [14], in assay [15], in assay [20] and in [16] was “inactive” each time.
